Measured values: PubChem BioAssay (EPA / NIEHS)
“And” between values parts separate entries of the source, which are not always exact repeats. Identical values can stand only once. A structure can be active in one record and inactive in another. The source made the active and inactive calls. How the source made its calls: active means hit-call score of the fitted dose curve at least 0.9, where 1 is the maximum; inactive means score below 0.9.

Experiment: CCTE_Shafer_MEA_dev_spike_duration_mean: CCTE's Neural Network Formation Assay for Mean Spike Duration, Shafer Lab (AID 2284051);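 on AC50: potency for a decrease in mean network spike duration versus DMSO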
Description: CCTE_Shafer_MEA_dev assay is conducted using Axion Biosystems 48 well microelectrode array (MEA) plates and Maestro recording system. Each well of the MEA plate contains a grid of 16 microelectrodes embedded in the culture surface. Electrically active cells, such as neurons, can be cultured over the electrodes, and electrical activity in these cells can be recorded extracellularly. The spontaneous firing of neurons is captured from each electrode on a microsecond timescale providing both temporally and spatially precise data. […] The CCTE_Shafer_MEA_dev assay uses primary cultures of rat cortical neurons. Recordings are made on days post-plating 5, 7, 9 and 12. As these cultures mature over time, neural networks develop functional activity and form cohesive networks in which electrical activity can be highly coordinated. CCTE_Shafer_MEA_dev_spike_duration_mean is 1 of 19 assay components of the CCTE_Shafer_MEA_dev assay. It measures the average duration of network spikes (temporally-clustered groups of action potential firing across multiple electrodes) during a recording in a microelectrode array (MEA) using Axion Biosystems Maestro 768 channel amplifier with the AxIS adaptive spike detector. To collapse across multiple recordings made on days post-plating 5, 7, 9 and 12, the trapezoidal area-under-the-curve of the component is calculated.Data from the assay component CCTE_Shafer_MEA_dev_spike_duration_mean was analyzed into 1 assay endpoint. This assay endpoint, CCTE_Shafer_MEA_dev_spike_duration_mean, was analyzed in the negative analysis fitting direction relative to DMSO as the negative control and baseline of activity. Using a type of functional reporter, gain or loss-of-signal activity can be used to understand electrical activity.
On the day prior to culture, each well was coated thoroughly with 150 uL of 0.05% polyethyleneimine (PEI, Sigma Cat P3143) in 50 mM HEPES (Sigma Cat H7523) at a pH of 8. The plate was incubated at 37C for one hour. PEI was rinsed out with 500 uL of sterile water three times. Plates were stored at 4C until the day of culture. This culture was plated at a seeding density of 1.5 x 10^5 cells/well on a 48-well MEA plate, prepared as described above. Cells were administered via a 25 uL media/laminin ([…]; Sigma Cat L2020-1MG) drop directly onto the microelectrode array, as adding the cells with the laminin results in better attachment than pre-coating with laminin. After 2 hours, an additional 475 uL of cortical media was added and the cells returned to the incubator. Exposure starts at day 0 of plating and is continued over twelve days of network development until the experiment is terminated. Cells are fed with fresh medium on DIV 5 and 9, following the recordings on those days. The entire volume of media in the well is exchanged and any vehicle or compound treatment is renewed. Complete details are found in OP-NHEERL/ISTD/SBB/TJS/2015-03-r0 (available on request, email shafer.tim@epa.gov). Measurement of the electrical activity is non-invasive, and recordings can be made from the same plate over multiple different days of the culture. In cortical neurons, this allows for the measurement of extracellular action potentials over the period during which networks form in the MEA plate.

| Compound | outcome | AC50 |
| --- | --- | --- |
| COP(=O)(OC)O/C(C)=C/C(=O)N(C)C | inactive |  |
| CN/C(=N\[N+](=O)[O-])NCc1cnc(Cl)s1 | inactive |  |
| CCCN(CC)CC1COC2(CCC(C(C)(C)C)CC2)O1 (stereo not drawn) |  | 0.275 µM (active) |
| CNC(=O)Oc1cccc2ccccc12 | inactive |  |
| CCOC(=O)C(C)OC(=O)c1cc(Oc2ccc(C(F)(F)F)cc2Cl)ccc1[N+](=O)[O-] (stereo not drawn) | inactive |  |
| CS(=O)(=O)c1ccc(C(=O)C2C(=O)CCCC2=O)c([N+](=O)[O-])c1 | inactive |  |
| O=C(Nc1ccccc1-c1ccc(Cl)cc1)c1cccnc1Cl | inactive | 4.26 µM (active) |
| CCOP(=O)(OCC)Oc1nc(Cl)c(Cl)cc1Cl | inactive | 5.13 µM (active) and 2.98 µM (active) |
| CC1(C)C(C(=O)OC(C#N)c2cccc(Oc3ccccc3)c2)C1(C)C (stereo not drawn) |  | 16.2 µM (active) |
| O=C1C2CC=CCC2C(=O)N1SC(Cl)(Cl)Cl (stereo not drawn) | inactive | 9.85 µM (active) |
| CC1(C)C(C=C(Cl)Cl)C1C(=O)OC(C#N)c1cccc(Oc2ccccc2)c1 (stereo not drawn) | inactive | 6.93 µM (active) |
| CC(C)(C)C(=O)C(Oc1ccc(Cl)cc1)n1cncn1 (stereo not drawn) |  | 40.2 µM (active) |
| COC(=O)N(C(=O)N1CO[C@@]2(C(=O)OC)Cc3cc(Cl)ccc3C2=N1)c1ccc(OC(F)(F)F)cc1 |  | 15 µM (active) |
| CCNC(=O)NC(=O)C(C#N)=NOC | inactive |  |
| COP(=S)(OC)Oc1ccc([N+](=O)[O-])c(C)c1 | inactive |  |
| CS(=O)(=O)c1cc(C(F)(F)F)ccc1C(=O)c1cnoc1C1CC1 | inactive |  |
| Cc1c(COC(=O)[C@@H]2[C@H](/C=C(\Cl)C(F)(F)F)C2(C)C)cccc1-c1ccccc1 |  | 2.33 µM (active) and 2.32 µM (active) |
| C=C(C)CN(CC)c1c([N+](=O)[O-])cc(C(F)(F)F)cc1[N+](=O)[O-] |  | 13.2 µM (active) |
| N#CN=C1SCCN1Cc1ccc(Cl)nc1 | inactive |  |
| CO/N=C(/C1=NOCCO1)c1ccccc1Oc1ncnc(Oc2ccccc2Cl)c1F |  | 856 nM (active) and 904 nM (active) |
| CC(C)=CC1C(C(=O)OCc2coc(Cc3ccccc3)c2)C1(C)C (stereo not drawn) | inactive |  |
| COP(=S)(OC)SCn1nnc2ccccc2c1=O |  | 27.2 µM (active) |
| CCSC(=O)N1CCCCCC1 | inactive |  |
| CCN(CC)c1nc(C)cc(OP(=S)(OC)OC)n1 |  | 50 µM (active) |
